PubChem BioAssay (NCATS)
Inconclusive results are not listed. Activity calls are given as the source filed them. Unless noted, calls follow the shape of the dose curve; as a rule, active = well fitted curve in the direction sought with a large enough effect; inconclusive = small, poorly fitted or top-dose-only effect, or another doubt; inactive = no such curve, though single readings can be large; an effect the other way counts as inactive or inconclusive.

Key:
[1] = Nrf2 qHTS screen for inhibitors: Validation (AID 493153; active = well fitted inhibition curve with a large enough effect in the main read-out, with a control signal flat, not every such curve was filed as active; also: potency is read from the fitted curve at half-maximal effect); conditions: Potency: luciferase luminescence; viability change: measured here: cytotoxicity max response
Method in brief: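 In this counterscreened reporter format, each well gives two signals: CellTiter-Fluor fluorescence for cytotoxicity and ARE-luciferase luminescence for Nrf2 function. A549 ARE_Fluc cells in 5% FBS OPTI-MEM were exposed to compound titrations for 18-24 h.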

[2] = qHTS for Inhibitors of Cell Surface uPA Generation: Validation Assay (AID 493164);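 also: RAW 264.7 macrophage cells exposed to compound for 18 h; 0% is about no effect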
Method in brief: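 Compounds are titrated over seven points (2.45 nM–38.3 uM final) onto pre-plated RAW 264.7 cells and incubated for 18 h. Retained intracellular ATP, measured with ATP-Lite, indicates blocked lethal factor entry.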

[3] = biological target: Galactokinase (Homo sapiens) (UniProt P51570); assay: qHTS Validation Assay for Inhibitors of Human Galactokinase (GALK) (AID 493189); also: 0% is about no effect
Method in brief: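 Luminescence from leftover ATP (Kinase-Glo Plus, 10 min) served as read-out after a 1 h room-temperature reaction of 5 nM GALK, 100 uM galactose and 35 uM ATP at pH8.0.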

[4] = Validation screen for small molecules that induce DNA re-replication in SW480 colon adenocarcinoma cells (AID 504364); also: 0% is about no effect
Method in brief: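 Hoechst-stained SW480 nuclei, imaged at 405 nm excitation after 48 hr compound exposure, were counted for elevated DNA content as the re-replication signal.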

[5] = biological target: Peptidyl-prolyl cis-trans isomerase NIMA-interacting 1 (Homo sapiens) (UniProt Q13526); assay: qHTS Validation Assay to Find Inhibitors of Pin1 (AID 504536; active = well fitted inhibition curve with a large enough effect in the polarisation, with a control signal flat, not every such curve was filed as active; the % refers to the polarisation;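 also: 0% = full Pin1 enzyme wells and -100% = no-enzyme wells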)
Method in brief: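 Fluorescence polarization competition: compounds (titration) displace HiFluor-488-labeled Pin1-1b peptide from Pin1 (0.3 uM final) in pH 7.5 HEPES buffer with DTT, 10 min at room temperature; %Activity normalized to no-enzyme wells, curves fitted.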

[6] = biological target: Phosphoglycerate kinase, glycosomal (Trypanosoma brucei brucei) (UniProt P07378); assay: qHTS Validation Assay to Find Inhibitors of Phosphoglycerate Kinase (AID 504547);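 also: control wells lack PGK and mark full inhibition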
Method in brief: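 Compounds are pinned into the substrate/PGK mixture, and GAPDH (100nM final) is added to start the reaction by producing 1,3-BPG. After 60 minutes at room temperature, Kinase-Glo Plus is added and luminescence is measured 10 minutes later.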

[7] = biological target: phosphoglycerate mutase (Leishmania major) (UniProt Q4Q090); assay: qHTS Validation Assay to Find Inhibitors of Phosphoglycerate Mutase (AID 504548); also: series mostly up to about 58 µM; % is scaled to controls: 0 for no effect and ±100 for the full control effect
Method in brief: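 Luminescent end-point read-out via Kinase-GloPlus after a 10-minute development. Reaction: 1.25nM Leishmania major PGAM with substrate and compound, 45 minutes at room temperature in TEA buffer (pH 7.6) with MgCl2 and Tween-20.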

[8] = biological target: Ubiquitin carboxyl-terminal hydrolase 1 (Homo sapiens) (UniProt O94782); assay: Inhibitors of USP1/UAF1: Pilot qHTS (AID 504865);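 also: rhodamine fluorescence freed from ubiquitin-rhodamine substrate followed over time; top concentration of the series differs between compounds; % is scaled to controls: 0 for no effect and ±100 for the full control effect; nearly all actives have a fitted effect of over 35% in size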
Method in brief: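 1nM USP1/UAF1 + cpd, 15 min RT; start w/ Ub-Rho 150nM final; kinetic FL 480/540 nm, 6 reads q60 s. Buffer 50mM HEPES pH 7.8, 0.5mM EDTA, 1mM TCEP, 0.01% Tween-20, 0.1 mg/ml BSA.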

[9] = qHTS for Inhibitors of ATXN expression: Validation of Cytotoxic Assay (AID 588349); also: % is scaled to controls: 0 for no effect and ±100 for the full control effect
Method in brief: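 Toxicity of test compounds toward HEK293 cells is scored from cellular ATP content measured by CellTiter Glo. Cells receive titrated doses and incubate 72 hr at 37 degrees C beforehand.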

[10] = qHTS for Inhibitors of ATXN expression: Validation (AID 588378); also: series mostly up to about 57 µM; % is scaled to controls: 0 for no effect and ±100 for the full control effect; nearly all actives have a fitted effect of over 75% in size
Method in brief: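 Cells: HEK293-ATXN2-FFLuc, phenol-red free DMEM, 2 h attachment. Compound pin-transfer, 24 h, 37 degrees C, 5% CO2. CellTiter-Fluor 30 min, Ex405/Em525; Bright-Glo 5 min, luminescence 2 s exposure.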

[11] = biological target: Estrogen receptor (Homo sapiens) (UniProt P03372); assay: qHTS assay for small molecule antagonists of estrogen receptor alpha signaling (AID 588513; active = well fitted curve in the direction sought with a large enough effect in the signal ratio, with a control signal flat, not every such curve was filed as active; the % refers to the signal ratio; also: % is scaled to controls: 0 for no effect and ±100 for the full control effect)
Method in brief: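 Beta-lactamase reporter, antagonist mode, HEK 293 GripTite cells; 0.5nM E2 stimulus, 18 h, 37 C; CCF4 dye 2 h RT; fluorescence. IC50 and efficacy from Hill fits, normalized to E2 and DMSO.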

[12] = biological target: Estrogen receptor (Homo sapiens) (UniProt P03372); assay: qHTS assay for small molecule agonists of estrogen receptor alpha signaling (AID 588514; calls by dose curve;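 also: 0% = vehicle only and 100% = reference agonist; nearly all actives have a fitted effect of over 70% in size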)
Method in brief: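 Fluorescence from CCF4 cleavage reports ER-alpha-driven beta-lactamase expression in HEK 293 cells treated 18 hrs at 37 C. Data normalized to 17-beta-estradiol (20 nM) and DMSO, fitted to Hill equation.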

[13] = biological target: Glucocorticoid receptor (Homo sapiens) (UniProt P04150); assay: qHTS assay for small molecule agonists of glucocorticoid receptor signaling (AID 588532; active = well fitted curve in the direction sought with a large enough effect in the signal ratio, with a control signal flat; the % refers to the signal ratio; also: potency is read from the fitted curve at half-maximal effect); conditions: HeLa MMTV-bla, beta-lactamase ratio, agonist, 18 h; activation: stronger effect = higher value, percent of dexamethasone control, DMSO zero
Method in brief: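 Cells were plated and rested 3-5 h at 37 C, compounds were added in titration and incubated 18 h, then CCF4 substrate was loaded for 2 h at RT before reading blue/green fluorescence. EC50 came from Hill-equation fitting.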

[14] = biological target: Glucocorticoid receptor (Homo sapiens) (UniProt P04150); assay: qHTS assay for small molecule antagonists of glucocorticoid receptor signaling (AID 588533; active = well fitted inhibition curve with a large enough effect in the signal ratio, with a control signal flat, not every such curve was filed as active; the % refers to the signal ratio;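 also: cells stimulated with 2 nM dexamethasone as agonist; % is scaled to controls: 0 for no effect and ±100 for the full control effect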)
Method in brief: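 Antagonist-mode qHTS: compound titrations added to GRE-bla HeLa cells, then dexamethasone 2 nM final; 18 h, 37 C. CCF4 FRET fluorescence normalized to dexamethasone and DMSO; IC50 from Hill fit.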

[15] = biological target: DNA dC->dU-editing enzyme APOBEC-3G (Homo sapiens) (UniProt Q9HC16); assay: qHTS for inhibitors of Vif-A3G interactions: Validation (AID 588379); also: 0% is about no effect
Method in brief: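 Yellow fluorescence (Ex 488, Em 500-530) of Vif-coexpressing HeLa A3G-eYFP cells, scanned by Acumen cytometer, reports blocked A3G degradation. Cells plated at 700/well overnight at 37 deg C before compound addition, then a further overnight compound incubation at 37 deg C.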

[16] = biological target: Thyrotropin-releasing hormone receptor (Homo sapiens) (UniProt P34981); assay: qHTS for Small Molecule Agonists and Allosteric Enhancers of Human TRH Receptor: Validation Screen for Agonists (AID 493127;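 active = calcium activation more than 3 SD above the typical response in the agonist read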;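 also: intracellular calcium rise by fluo-8 fluorescence before TRH EC20 addition; 0% is about no effect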); conditions: TRH receptor agonist cell assay; at 2 µM; stronger effect = higher value
Method in brief: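 Kinetic fluorescence assay of agonist-induced calcium release: overnight-plated TRHR cells, room-temperature fluo-8 loading, baseline then compound addition with per-second reads.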

Ubiquitin carboxyl-terminal hydrolase 1 (Homo sapiens), sequence (O94782 whole entry, looked up): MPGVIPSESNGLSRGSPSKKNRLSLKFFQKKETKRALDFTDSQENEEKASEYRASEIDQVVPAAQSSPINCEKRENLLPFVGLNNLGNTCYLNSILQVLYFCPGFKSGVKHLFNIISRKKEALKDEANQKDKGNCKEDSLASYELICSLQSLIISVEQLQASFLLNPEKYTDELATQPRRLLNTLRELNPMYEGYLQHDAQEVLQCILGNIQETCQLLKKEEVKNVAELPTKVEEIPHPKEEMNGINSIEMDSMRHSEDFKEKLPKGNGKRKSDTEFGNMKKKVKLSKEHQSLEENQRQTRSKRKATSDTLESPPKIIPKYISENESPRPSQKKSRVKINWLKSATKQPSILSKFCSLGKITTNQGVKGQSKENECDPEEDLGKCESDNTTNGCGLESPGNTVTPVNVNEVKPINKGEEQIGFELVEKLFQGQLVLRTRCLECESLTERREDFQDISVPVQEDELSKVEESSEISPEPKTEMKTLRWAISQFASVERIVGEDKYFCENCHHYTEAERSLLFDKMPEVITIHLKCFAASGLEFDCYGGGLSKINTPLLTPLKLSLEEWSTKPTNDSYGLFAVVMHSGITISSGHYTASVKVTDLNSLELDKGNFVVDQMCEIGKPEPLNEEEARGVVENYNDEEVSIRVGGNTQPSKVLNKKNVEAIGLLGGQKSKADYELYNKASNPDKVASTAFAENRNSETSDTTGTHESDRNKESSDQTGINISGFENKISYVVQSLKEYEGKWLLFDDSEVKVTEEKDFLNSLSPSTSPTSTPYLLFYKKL
Peptidyl-prolyl cis-trans isomerase NIMA-interacting 1 (Homo sapiens), sequence (Q13526 whole entry, looked up): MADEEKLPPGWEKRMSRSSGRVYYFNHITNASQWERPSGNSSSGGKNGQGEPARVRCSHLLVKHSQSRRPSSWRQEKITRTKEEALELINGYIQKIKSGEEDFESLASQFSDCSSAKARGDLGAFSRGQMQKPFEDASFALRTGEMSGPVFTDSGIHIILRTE
Galactokinase (Homo sapiens), sequence (P51570 whole entry, looked up): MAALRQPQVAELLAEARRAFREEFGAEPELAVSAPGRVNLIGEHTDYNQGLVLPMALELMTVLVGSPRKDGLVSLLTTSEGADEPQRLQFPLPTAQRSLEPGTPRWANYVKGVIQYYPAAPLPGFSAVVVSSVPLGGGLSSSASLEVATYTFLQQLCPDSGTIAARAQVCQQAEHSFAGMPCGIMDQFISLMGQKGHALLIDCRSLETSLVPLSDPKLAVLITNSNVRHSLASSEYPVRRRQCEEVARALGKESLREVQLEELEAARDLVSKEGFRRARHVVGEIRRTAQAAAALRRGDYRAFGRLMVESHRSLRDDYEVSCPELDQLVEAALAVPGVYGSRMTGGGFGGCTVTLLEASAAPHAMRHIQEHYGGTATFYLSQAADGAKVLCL
phosphoglycerate mutase (Leishmania major), sequence (Q4Q090 1-553): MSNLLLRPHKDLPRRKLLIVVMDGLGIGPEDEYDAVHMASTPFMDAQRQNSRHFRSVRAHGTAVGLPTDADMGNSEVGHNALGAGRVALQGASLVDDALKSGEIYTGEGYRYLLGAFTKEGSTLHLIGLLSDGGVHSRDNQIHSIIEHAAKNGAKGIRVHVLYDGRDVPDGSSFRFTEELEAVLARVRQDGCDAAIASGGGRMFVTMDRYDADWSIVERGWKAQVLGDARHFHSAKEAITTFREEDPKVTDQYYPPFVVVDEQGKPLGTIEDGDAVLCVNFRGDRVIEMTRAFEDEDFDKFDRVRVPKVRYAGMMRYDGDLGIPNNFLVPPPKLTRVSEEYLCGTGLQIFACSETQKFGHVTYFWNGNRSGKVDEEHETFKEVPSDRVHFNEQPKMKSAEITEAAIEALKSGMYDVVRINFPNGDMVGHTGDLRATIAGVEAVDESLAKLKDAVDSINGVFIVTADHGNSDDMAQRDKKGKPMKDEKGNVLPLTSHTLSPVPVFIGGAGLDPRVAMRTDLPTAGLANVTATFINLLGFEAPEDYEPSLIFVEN
Phosphoglycerate kinase, glycosomal (Trypanosoma brucei brucei), sequence (P07378 whole entry, looked up): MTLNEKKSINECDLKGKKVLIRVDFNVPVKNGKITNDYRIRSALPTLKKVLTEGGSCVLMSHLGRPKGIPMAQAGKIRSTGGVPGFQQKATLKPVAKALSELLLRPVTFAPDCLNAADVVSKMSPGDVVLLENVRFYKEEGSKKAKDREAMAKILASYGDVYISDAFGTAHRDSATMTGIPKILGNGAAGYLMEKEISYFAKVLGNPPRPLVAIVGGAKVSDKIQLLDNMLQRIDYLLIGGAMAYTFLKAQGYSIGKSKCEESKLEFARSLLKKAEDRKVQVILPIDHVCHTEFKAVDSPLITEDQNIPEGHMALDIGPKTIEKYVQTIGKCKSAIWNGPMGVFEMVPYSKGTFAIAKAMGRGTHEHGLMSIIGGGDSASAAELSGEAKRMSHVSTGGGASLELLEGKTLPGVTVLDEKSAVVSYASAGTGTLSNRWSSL
Estrogen receptor (Homo sapiens), sequence (P03372 whole entry, looked up): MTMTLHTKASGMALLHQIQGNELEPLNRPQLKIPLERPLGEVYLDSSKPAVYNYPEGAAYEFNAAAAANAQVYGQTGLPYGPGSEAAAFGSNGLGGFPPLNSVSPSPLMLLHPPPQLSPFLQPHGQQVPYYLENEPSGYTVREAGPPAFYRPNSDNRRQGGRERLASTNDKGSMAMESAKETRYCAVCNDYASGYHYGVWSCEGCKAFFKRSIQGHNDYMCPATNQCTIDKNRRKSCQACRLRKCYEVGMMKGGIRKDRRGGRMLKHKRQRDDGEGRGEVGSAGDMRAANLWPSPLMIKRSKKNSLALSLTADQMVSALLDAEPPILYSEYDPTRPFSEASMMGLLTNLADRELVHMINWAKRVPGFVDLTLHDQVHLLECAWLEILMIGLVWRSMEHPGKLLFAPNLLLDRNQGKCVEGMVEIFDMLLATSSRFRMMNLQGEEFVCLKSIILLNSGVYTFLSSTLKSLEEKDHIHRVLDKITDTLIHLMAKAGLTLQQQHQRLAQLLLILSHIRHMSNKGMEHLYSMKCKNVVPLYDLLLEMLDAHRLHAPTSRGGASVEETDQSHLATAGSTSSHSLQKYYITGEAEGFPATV
DNA dC->dU-editing enzyme APOBEC-3G (Homo sapiens), sequence (Q9HC16 whole entry, looked up): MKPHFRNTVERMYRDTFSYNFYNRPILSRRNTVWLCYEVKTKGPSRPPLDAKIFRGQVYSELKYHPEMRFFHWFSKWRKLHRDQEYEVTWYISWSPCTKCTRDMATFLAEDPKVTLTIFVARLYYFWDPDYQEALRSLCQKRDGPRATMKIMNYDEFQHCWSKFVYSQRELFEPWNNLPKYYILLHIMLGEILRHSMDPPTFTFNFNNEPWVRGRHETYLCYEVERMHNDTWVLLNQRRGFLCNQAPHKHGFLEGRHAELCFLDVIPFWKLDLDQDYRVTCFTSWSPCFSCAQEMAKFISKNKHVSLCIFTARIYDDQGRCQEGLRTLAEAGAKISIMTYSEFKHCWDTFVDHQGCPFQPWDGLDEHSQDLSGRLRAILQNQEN
Glucocorticoid receptor (Homo sapiens), sequence (P04150 whole entry, looked up): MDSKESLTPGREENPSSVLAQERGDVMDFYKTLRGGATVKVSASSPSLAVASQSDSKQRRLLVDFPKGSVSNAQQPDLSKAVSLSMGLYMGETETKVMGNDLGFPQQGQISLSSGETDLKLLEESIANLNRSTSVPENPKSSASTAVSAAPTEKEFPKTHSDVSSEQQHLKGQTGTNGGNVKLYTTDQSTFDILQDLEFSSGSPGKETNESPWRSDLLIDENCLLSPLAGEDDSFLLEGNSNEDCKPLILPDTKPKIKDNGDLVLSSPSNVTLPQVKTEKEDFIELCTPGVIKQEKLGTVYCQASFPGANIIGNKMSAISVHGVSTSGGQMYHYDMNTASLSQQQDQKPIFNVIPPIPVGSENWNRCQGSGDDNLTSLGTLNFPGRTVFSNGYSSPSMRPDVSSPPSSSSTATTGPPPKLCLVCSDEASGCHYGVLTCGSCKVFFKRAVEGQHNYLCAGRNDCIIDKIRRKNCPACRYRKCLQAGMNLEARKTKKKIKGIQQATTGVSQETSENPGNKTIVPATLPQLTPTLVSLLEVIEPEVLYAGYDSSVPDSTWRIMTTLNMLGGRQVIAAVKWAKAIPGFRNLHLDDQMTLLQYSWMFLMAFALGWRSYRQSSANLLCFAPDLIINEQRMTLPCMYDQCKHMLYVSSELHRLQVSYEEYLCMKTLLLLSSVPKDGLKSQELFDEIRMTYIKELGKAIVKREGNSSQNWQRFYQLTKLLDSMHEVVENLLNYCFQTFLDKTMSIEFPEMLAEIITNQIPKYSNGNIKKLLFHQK
Thyrotropin-releasing hormone receptor (Homo sapiens), sequence (P34981 whole entry, looked up): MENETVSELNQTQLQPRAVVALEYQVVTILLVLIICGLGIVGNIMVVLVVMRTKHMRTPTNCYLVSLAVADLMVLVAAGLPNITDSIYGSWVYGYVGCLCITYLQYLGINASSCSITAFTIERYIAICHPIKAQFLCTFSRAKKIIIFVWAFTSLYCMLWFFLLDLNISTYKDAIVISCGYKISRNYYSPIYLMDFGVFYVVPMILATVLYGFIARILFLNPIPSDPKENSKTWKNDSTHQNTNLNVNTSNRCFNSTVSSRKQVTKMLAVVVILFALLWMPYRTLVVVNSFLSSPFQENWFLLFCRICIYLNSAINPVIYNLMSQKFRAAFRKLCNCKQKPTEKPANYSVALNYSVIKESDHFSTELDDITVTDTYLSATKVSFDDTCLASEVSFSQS

C[C@]12C=CC(=O)C=C1CC[C@H]1[C@@H]3C[C@@H](O)[C@](O)(C(=O)CO)[C@@]3(C)C[C@H](O)[C@@]12F
-4.26%: viability change [1]
active: Potency [1] 82 nM | Potency [13] 112 nM
inactive: outcome [2] | outcome [3] | outcome [4] | outcome [5] | outcome [6] | outcome [7] | Potency [8] | Potency [9] | Potency [10] | outcome [11] | Potency [12] | Potency [14]

CN1CCN(CC(=O)N2c3ccccc3C(=O)Nc3cccnc32)CC1
inactive: Potency [1] | outcome [2] | outcome [3] | outcome [4] | outcome [5] | outcome [6] | outcome [7] | Potency [8] | Potency [9] | Potency [10] | outcome [15]
11.6%: viability change [1]

COC(=O)C1=C(C)NC(C)=C(C(=O)OC(C)(C)CN(C)CCC(c2ccccc2)c2ccccc2)C1c1cccc([N+](=O)[O-])c1 (stereo unspecified)
inactive: outcome [2] | outcome [5] | outcome [6] | outcome [7]

OCCN1CCN(CCCN2c3ccccc3C=Cc3ccccc32)CC1
4.92%: viability change [1]
inactive: Potency [1] | outcome [2] | outcome [3] | outcome [4] | outcome [5] | outcome [6] | outcome [7] | Potency [8]

O=C(O)CP(=O)(O)O
10.3%: viability change [1]
inactive: Potency [1] | outcome [2] | outcome [3] | outcome [4] | outcome [5] | outcome [6] | outcome [7] | Potency [8] | Potency [9] | Potency [10]

CC(=O)OC(C)C[N+](C)(C)C (stereo unspecified)
2.56%: viability change [1]
inactive: Potency [1] | outcome [2] | outcome [3] | outcome [4] | outcome [5] | outcome [6] | outcome [7] | Potency [8] | Potency [9] | Potency [10]

CCCCNc1c(C(=O)OCC)c(C)nc2c1cnn2CC
2.43%: viability change [1]
inactive: Potency [1] | outcome [2] | outcome [3] | outcome [4] | outcome [5] | outcome [6] | outcome [7] | Potency [8] | Potency [9] | Potency [10] | outcome [15]

C[C@]12CCC(=O)C=C1CC[C@@H]1[C@@H]2CC[C@@]2(C)[C@H]1CC[C@]2(O)C(=O)CO
inactive: activation [16] 0.188% | outcome [2] | outcome [3] | outcome [4] | outcome [5] | outcome [6] | outcome [7] | Potency [8] | Potency [9] | Potency [10]

CC[N+](C)(C)c1cccc(O)c1
0.744%: viability change [1]
inactive: Potency [1] | outcome [2] | outcome [3] | outcome [4] | outcome [5] | outcome [6] | outcome [7] | Potency [8] | Potency [9] | Potency [10]

CSc1ccc(C(=O)c2[nH]c(=O)[nH]c2C)cc1
inactive: Potency [1] | outcome [2] | outcome [3] | outcome [4] | outcome [5] | outcome [6] | outcome [7] | Potency [8] | Potency [9] | Potency [10]
0%: viability change [1]
